An excerpt weighted towards active compounds, which were near 11% of everything screened.
HP1b chromo inh – HTS for Inhibitors of HP1-beta Chromodomain Interactions with Methylated Histone Tails; Chromobox protein homolog 1 (Homo sapiens), P83916; AlphaScreen HP1-beta / biotin-H3K9me3 peptide binding; Potency, µM (series often up to 114 µM), most hits filed as inhibitors; hit rate 0.56% among 390,000; AID 540317, 2011; further: nearly all actives have a fitted effect of over 70% in size
Target sequence (P83916 whole entry, looked up): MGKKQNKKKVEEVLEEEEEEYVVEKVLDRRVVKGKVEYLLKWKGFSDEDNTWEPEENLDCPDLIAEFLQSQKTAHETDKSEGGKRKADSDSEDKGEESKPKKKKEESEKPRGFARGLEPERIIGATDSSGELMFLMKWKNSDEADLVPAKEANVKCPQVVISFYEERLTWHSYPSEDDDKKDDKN
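AlphaScreen: HP1-beta (50 nM) preformed 30 min with biotin-H3(1-18)K9me3 peptide (50 nM) in PBS pH 7.4, 0.01% Tween-20. Compound added for 30 min at RT, then streptavidin donor/nickel chelate acceptor beads (10 ug/mL) for 30 min.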
JMJD2A Tudor inh – qHTS Assay for Inhibitors of JMJD2A-Tudor Domain. Lysine-specific demethylase 4A (Homo sapiens), O75164. AlphaScreen JMJD2A-Tudor / H3K4me3 peptide binding. Potency, µM (series often up to 114 µM), actives largely listed as inhibitors. hit rate 4.4% among 390,000. AID 504339, 2011; further: nearly all actives have a fitted effect of over 50% in size
G9a block – qHTS Assay for Inhibitors of Histone Lysine Methyltransferase G9a. Histone-lysine N-methyltransferase EHMT2 (Homo sapiens), Q96KQ7. G9a H3K9 monomethylation, AlphaScreen, 2 h. Potency, µM (series often up to 102 µM), most hits filed as inhibitors. hit rate 8.8% among 350,000. AID 504332, 2011; further: nearly all actives have a fitted effect of over 75% in size
Target sequence (Q96KQ7 913-1193 limits assumed): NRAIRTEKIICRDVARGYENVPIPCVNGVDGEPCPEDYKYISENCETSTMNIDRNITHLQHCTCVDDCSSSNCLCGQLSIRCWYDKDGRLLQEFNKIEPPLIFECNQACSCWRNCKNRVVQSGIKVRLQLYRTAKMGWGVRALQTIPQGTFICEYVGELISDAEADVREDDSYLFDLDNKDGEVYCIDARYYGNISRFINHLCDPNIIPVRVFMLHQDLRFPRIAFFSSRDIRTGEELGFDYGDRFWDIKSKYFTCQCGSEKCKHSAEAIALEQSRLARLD
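Step 1: enzyme (final 20 nM) with compound, 15 min RT. Step 2: substrate peptide 500 nM and SAM 20 uM, 2 h RT. Step 3: anti-H3K9me1 antibody and AlphaScreen beads, 10 min, then plate read.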
BAZ2B inh – qHTS Assay for Inhibitors of BAZ2B; Bromodomain adjacent to zinc finger domain protein 2B (Homo sapiens), Q9UIF8; AlphaScreen BAZ2B-H3K14Ac peptide displacement; Potency, µM (series often up to 114 µM), most hits filed as inhibitors; hit rate 4.4% among 360,000; further: nearly all actives have a fitted effect of over 60% in size
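Inhibition is scored as reduced AlphaScreen emission. The BAZ2B/b-H3(5-23)K14Ac complex (50 nM each) in PBS pH 7.4, 0.01% Tween-20 meets compound (up to 110 uM) for 30 min at RT before bead addition.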
L3MBTL1 block – qHTS Assay for the Inhibitors of L3MBTL1. AID 485360, 2010. Potency, µM (series often up to 57.1 µM), hits mostly inhibitors. AlphaScreen L3MBTL1–H3K9me1 peptide binding. hit rate 0.66% among 230,000; further: nearly all actives have a fitted effect of over 60% in size
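AlphaScreen proximity signal between nickel-chelate acceptor and streptavidin donor beads (final 10 ug/mL) reports binding of 50 nM L3MBTL1 to 75 nM biotin-H3 K9me1 peptide; complex incubated with compounds 30 min at room temperature; cefsulodin titration as control.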
Hits are given with their value; - = inactive; ? = inconclusive; . = no result given; [ ] = remark or other dose. The call rests on the fitted dose curve; in most records, active means well fitted inhibition curve with a large enough effect; inconclusive means small, poorly fitted or top-dose-only effect; inactive means no such curve, though single readings can be large or run the other way.

SMILES	HP1b chromo inh	JMJD2A Tudor inh	G9a block	BAZ2B inh	L3MBTL1 block
CC1=C(C(=O)OCc2ccccc2)C(c2ccc([N+](=O)[O-])cc2)NC(=O)N1CCCCCC(=O)O (stereo not given)	-	-	?	-	-
Oc1ccc(Cl)cc1N=Nc1ccccc1	-	35µM	22µM	32µM	?
CCOc1ccc(NC(=O)c2cc3cc(C)ccc3n2C)cc1	-	-	-	-	.
C[N+](C)(C)CCCN(Cc1ccc2c(c1)OCO2)C(=O)NC1CCCCC1	-	?	50.1µM	-	-
CC1=NN(c2ccc(Cl)c(C(=O)O)c2)C(=O)/C1=C\c1ccc(-c2ccc(C(=O)O)cc2)o1	-	?	8.9µM	50µM	.
COc1ccc(CN(C)C(=O)COC(=O)c2cc([N+](=O)[O-])ccc2N2CCCC2)c(OC)c1OC	-	?	.	.	-
N=C(c1cccc([N+](=O)[O-])c1)N1CCCCCC1	-	-	-	-	-
CCC(=O)Nc1nc(C)c(-c2csc(Nc3cccc(C(=O)O)c3)n2)s1	-	-	44.7µM	?	-
O=C(Nc1ccc2nc(SCC(=O)N3CCOCC3)sc2c1)c1cccc(Br)c1	-	-	-	-	.
O=C1CCCC(=NCc2ccco2)C1	-	-	-	-	-
Cc1c(C(=O)OC2CCC(C)CC2)[nH]c2c1C(=O)CC(c1ccc(F)cc1)C2 (stereo not given)	-	-	-	-	.
CCOC(=O)N1CCN(C(=S)NC(=O)c2ccnn2C)CC1	-	?	20µM	-	-
CCn1c(SCC(=O)NC(=O)NC(C)(C)C)nc2ccccc21	?	11.2µM	-	-	.
CC1C(=O)N2CCCc3cc(S(=O)(=O)N4CCC(C(N)=O)CC4)cc1c32 (stereo not given)	-	-	13µM	?	.
C/C(CC(=O)NC1CCCCCC1)=N\NC(=O)c1cnccn1	-	2.2µM	?	-	-
COc1cc(Br)cc(CNc2ccc(F)c([N+](=O)[O-])c2)c1O	-	?	45µM	?	-
Cc1ccc(S(=O)(=O)N2CCN(c3nc(-c4cnccn4)nc4ccccc34)CC2)cc1	-	-	.	.	.
COc1ccccc1C1/C(=C(\O)c2ccc3c(c2)OCCO3)C(=O)C(=O)N1CCCn1ccnc1 (stereo not given)	-	-	39.8µM	?	.
CCc1nnc(NS(=O)(=O)c2ccc(NC(=S)Nc3ccc(F)cc3)cc2)s1	-	-	-	-	-
O=c1c2ccccc2sn1-c1ccc(F)cc1	-	12.6µM	-[0.501 µM]	4.47µM	-
CCSc1nnc2c(n1)OC1(CCCC1)Nc1ccccc1-2	-	-	35µM	-	-
O=C(Nc1nnc2n1CCS2)c1ccco1	-	1.6µM	1.8µM	13µM	.
CCn1c(COc2ccc(Cl)cc2)nnc1SCc1ccc(C#N)cc1	-	-[11.4 µM]	39.8µM	-	-
CC(C)Cn1c(CN2CCN(c3cccc(Cl)c3)CC2)nc2c1c(=O)[nH]c(=O)n2C	-	?	-	-	.
CCOc1ccc(S(=O)(=O)Nc2cccc(C(=O)NCC3CCCO3)c2)cc1 (stereo not given)	-	-	-[0.501 µM]	-	-
SMILES	HP1b chromo inh	JMJD2A Tudor inh	G9a block	BAZ2B inh	L3MBTL1 block
Cc1ccc(CNC(=O)Cn2cc(S(=O)(=O)Cc3cccc(Cl)c3)c3ccccc32)cc1	-	-	-	-	.
Cc1ccc(S(=O)(=O)n2ccc3c2CCCC3=O)cc1	-	?	-	-	.
CCOC(=O)C1CCN(C(=O)c2oc3ccc(S(=O)(=O)N4CC(C)CC(C)C4)cc3c2C)CC1 (stereo not given)	-	-	14µM	-	-
CSc1[nH]c(=O)c(C(=O)O)cc1C#N	-	-	-[12.7 µM]	50µM	.
CC(=O)N/C(=C\c1ccccc1)C(=O)OCc1ccccc1	-	-	.	-	.
CSc1ccc(CCNC(=O)CCc2c(C)nc3c(c(C)nn3-c3ccccc3)c2C)cc1	-	-	-	-	.
CC(=O)Nc1ccc(S(=O)(=O)NC2=C(N3CCN(C)CC3)C(=O)c3ccccc3C2=O)cc1	-	-	50.1µM	31.6µM	.
COCCn1c(Cc2ccccc2)nnc1SCC(=O)Nc1oc(C)c2c(C)n[nH]c(=O)c12	-	-	14.1µM	-	-
CCn1c(=O)c2sccc2n2c(CCCC(=O)N3CCN(c4ccc(F)cc4)CC3)nnc12	-	-	-	-	.
CN(c1ccccc1)c1ccc(/C=C(\C#N)c2nnc3n2CCCCC3)cc1[N+](=O)[O-]	?	45µM	40µM	45µM	?
O=C(O)c1cccc(-n2cccc2C=C2C(=O)c3ccccc3C2=O)c1	-	?	50µM	?	.
Cc1c(Cl)cnn1CC(=O)NC1C(=O)N2C(C(=O)O)=C(CSc3nnnn3C)CSC12 (stereo not given)	-	-	?	56µM	.
CC(NC(=O)c1cccc(NC(=O)c2nsc3ccccc23)c1)c1ccccc1 (stereo not given)	-	-	-	-	.
COc1cccc2oc(SC)cc(=O)c12	.	.	-	.	.
COc1ccccc1-c1sc2cc3c(cc2c1-c1ccc(OCCN2CCCCC2)cc1)OCO3	-	11µM	.	.	-
O=C(NCC1CCCO1)C(=O)N/N=C/c1cc(Cl)ccc1O (stereo not given)	-	40µM	-	?	?
COc1ccc(C)cc1S(=O)(=O)NC(C)C(=O)Nc1ccc2c(c1)OCO2 (stereo not given)	-	-	-	-	.
Cc1ccc(C(C)C)c(OCC(=O)Nc2cc(-c3nc4ccccc4[nH]3)ccc2C)c1	-	-	-	-	.
Cc1cc2oc(=O)cc(CN(C)Cc3cccc(F)c3)c2cc1C	-	-	-[2.33 µM]	-	.
CC(=O)NC(c1ccco1)c1cc(Cl)c2ccccc2c1O (stereo not given)	-	-	-[12.7 µM]	-	-
COc1ccccc1N1CCN(Cc2cc(COC(C)C)c3cccnc3c2O)CC1	-	22µM	-	4µM	.
CCCCN(C)CC(O)Cn1cc(/C=C/C(=O)c2ccc(Br)cc2)c2ccccc21 (stereo not given)	-	71µM	-	?	.
Cc1ccc(CCNC(=O)CS(=O)Cc2nc(-c3cccs3)oc2C)cc1 (stereo not given)	-	-	?	-	-
Cc1c(OCC(=O)NCCCn2ccnc2)ccc2c3c(c(=O)oc12)CCC3	-	-	-	-	.
CN1CCc2nc3sc(C(=O)Nc4c(F)cccc4F)c(N)c3cc2C1	-	-	15.8µM	-	.
CCc1ccc(Cn2c(CNS(=O)(=O)c3ccc(F)c(Cl)c3)nc3cccnc32)cc1	-	-	-	-	.
O=C(c1ccccc1Oc1ccc([N+](=O)[O-])cc1)N1CCOCC1	-	-	-	-	.
Cc1ccc(-c2cn3cccnc3n2)cc1NC(=O)Cc1ccccc1	-	-	-	-	.

Screens (PubChem BioAssay)
